Source: PubChem (National Center for Advancing Translational Sciences (NCATS))
In the library only some 1.4% were active in any assay of this set; here they are far more common.
TCR activator = T cell receptor activation. primary human leukocytes, anti-CD3, IL-2 HTRF, 48 h. Potency, µM (series often up to 9.22 µM), usual class: activators. 330,000 tested, under 10 active
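Human primary leukocytes + a-CD3 beads + cpd, 48 hr; IL-2 in supernatant by HTRF (ex 320nm / em 665nm). No co-stimulatory signal supplied.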
BRCA1 expr act = increases BRCA1 expression; MCF7-BRCA1-FFLuc reporter, luminescence, 48 h; response scale: scaled: vehicle 0%, 10 µM genistein 100%; Potency, µM (top dose mostly 46.1 µM), actives largely listed as activators; 380,000 tested, 1.1% active; AID 624202; note: nearly all actives have a fitted effect of over 80% in size
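48 h compound treatment of MCF7-BRCA1-FFLuc cells (phenol-red free MEM, 37 °C), then 15 min with luciferase substrate and luminescence imaging.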
IL2 activator = activators of IL-2; IL-2 activation reporter assay, cell-based qHTS; stimulated with anti-CD3/CD4/CD28 beads; in transgenic mouse T cells; activation, % (series mostly up to about 46 µM); 360,000 tested, 0.065% active; AID 652025; in the data active = activation above about 50%; inconclusive = mostly about 30% to 49%
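Quantitative HTS in unstimulated transgenic mouse T cells, with memory T cells as non-tolerant control and PMA/ionomycin as tolerance-bypass control. Compound pretreatment lasted 60 minutes before 18 h bead stimulation; EGFP/DsRed fluorescence read.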
uPA surface inh = blocks generation of uPA at the cell surface; cell surface uPA generation assay, qHTS; Potency, µM (top dose mostly 38.3 µM), most hits filed as inhibitors; 330,000 tested, 0.31% active; AID 540303; active = well fitted inhibition curve with a large enough effect; inconclusive = small, poorly fitted or top-dose-only effect; inactive = no such curve, though single readings can be large or run the other way; tested in mouse RAW 264.7 cells; note: nearly all actives have a fitted effect of over 55% in size
p53 reactivator = re-activators of mutant p53. Potency, µM (highest dose often 92.2 µM), hits mostly activators. AID 504706. 320,000 tested, 0.063% active. H1299 p53-A138V BP100-luciferase reporter, luminescence, 24 h; note: nearly all actives have a fitted effect of over 45% in size
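H1299 (p53-null), stable ts p53-A138V + BP100-Luc; 1000 cells/well, Opti-MEM/10% FBS; cpd 4 pt, 1:5; 24 h, 37 deg C, 5% CO2; detection reagent 10 min RT; luminescence.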
Of the large screens only hits and unclear results are named; the others gave an inactive call. Unless noted, calls come from the whole dose curve; as a rule, active = well fitted curve in the direction sought with a large enough effect; inconclusive = small, poorly fitted or top-dose-only effect, or another doubt; inactive = no such curve, though single readings can be large; an effect the other way counts as inactive or inconclusive.

Cc1ccc(NC(=O)/C=C/c2ccco2)cc1S(=O)(=O)N1CCCCCC1	uPA surface inh 0.89µM (no result: p53 reactivator)
O=C(c1ccc(F)cc1)c1cnc(Nc2ccccc2)s1	BRCA1 expr act 2µM
CCOC(=O)c1ccc(NC(=O)NCCOCCn2c(=O)oc3ccccc32)cc1	none (no result: TCR activator, IL2 activator, uPA surface inh, p53 reactivator)
CCCS(=O)(=O)c1c(S(=O)(=O)CCC)c2c(C)cccn2c1C(=O)N/N=C/c1cc(O)cc(O)c1	uPA surface inh 11.2µM, p53 reactivator inconclusive
COc1ccc(CNc2cccnc2Cl)cc1	BRCA1 expr act 10µM (no result: TCR activator, uPA surface inh, p53 reactivator)
Cc1ccc(NC(=O)Nc2ccc(Cl)cn2)cc1	BRCA1 expr act 4.47µM
CCCC/C=C1\CCc2c([nH]c3ccccc23)C1=O	BRCA1 expr act 1.41µM
COc1ccccc1/C=N\Nc1ccccc1[N+](=O)[O-]	BRCA1 expr act 10µM, p53 reactivator inconclusive
COc1ccc(CN(C)C(=O)CCl)cc1	uPA surface inh inconclusive
O=C(Nc1ccc(Cl)cc1)c1ccc(OCC2CCCO2)cc1 (centres undefined)	BRCA1 expr act 4.5µM (no result: uPA surface inh)
CN(C(=O)c1ccc(-c2ccccc2)cc1)C1CCCCC1	BRCA1 expr act 2.82µM (no result: p53 reactivator)
O=C(COc1ccc(/C=C\[N+](=O)[O-])cc1)N1CCOCC1	none
O=C(C[n+]1csc2ccccc21)c1ccc(O)c(O)c1	none (no result: TCR activator, IL2 activator, uPA surface inh, p53 reactivator)
O=C(O)c1cccc(NC(=O)c2ccc(Cl)c(S(=O)(=O)N3CCCCCC3)c2)c1	uPA surface inh 6.31µM
O=C(NC1CCCC1)c1ccc2c(c1)N(Cc1ccc(C(F)(F)F)cc1)C(=O)c1ccccc1S2	none (no result: TCR activator, IL2 activator, uPA surface inh, p53 reactivator)
O=C(NNCc1ccc(O)cc1)c1ccccc1Cl	BRCA1 expr act 13µM, p53 reactivator inconclusive
Cc1cccc2c1-c1sc(C(=O)N3CCCCC3)cc1CO2	BRCA1 expr act 6.3µM, uPA surface inh inconclusive (no result: p53 reactivator)
O=C1/C(=C/c2ccncc2)Cc2ccccc21	none
CCOCCCn1c(SCC(=O)Nc2ccccc2Cl)nc2c(oc3ccccc32)c1=O	none (no result: TCR activator, IL2 activator, uPA surface inh, p53 reactivator)
Cc1ccccc1N=C1NN=C(c2ccccc2F)CS1	uPA surface inh inconclusive, p53 reactivator 12.6µM
O=C(COC(=O)c1ccccc1OCCOc1ccccc1)Nc1ccc(Br)cc1	none (no result: TCR activator, IL2 activator, uPA surface inh, p53 reactivator)
Cc1cc(CNC(=O)c2ccc3nc(Cc4ccccc4F)oc3c2)nn1C	BRCA1 expr act 8.91µM
CC1CCCCC1NS(=O)(=O)CCNC(=O)c1ccc2c(c1)OCO2 (centres undefined)	none
CCC(/C=C1\Sc2ccc(OC)cc2N1CCO)=C\c1sc2ccc(OC)cc2[n+]1CCO	TCR activator 12.6µM
CC(=O)Oc1ccc(/C=C2/CCc3ccccc3C2=O)cc1	BRCA1 expr act 12.6µM, p53 reactivator inconclusive
CC1CCCCN1C(=O)Cn1c(SCC(=O)N(C)c2ccccc2)nc2ccccc21 (centres undefined)	none (no result: TCR activator, IL2 activator, uPA surface inh, p53 reactivator)
O=C(O)C(=O)Nc1nc(-c2ccc3c(c2)OCCO3)cs1	none
COCCn1c(SCC(=O)Nc2ccc3c(c2)OCCO3)nc2c(c1=O)SC(C)C2 (centres undefined)	BRCA1 expr act 8.9µM
COc1ccc(OC)c(CNc2ncnc3onc(-c4ccc(Cl)cc4)c23)c1	none (no result: TCR activator, IL2 activator, uPA surface inh, p53 reactivator)
Cc1csc2nc(-c3cccc(NC(=O)c4cccc(F)c4)c3)cn12	none (no result: TCR activator, IL2 activator, uPA surface inh, p53 reactivator)
O=C1/C(=C\c2ccc3ccccc3c2)CCCc2ccccc21	p53 reactivator inconclusive
COc1cccc(CNC(C)(C)CO)c1OCc1ccc(Cl)cc1	none
Cc1cc(Nc2ccc(C)c(C)c2)c2ccccc2n1	none
COc1ccc(Cn2nnc(C(=O)Nc3ccc(F)cc3)c2N)cc1	none
COc1cccc(C(=O)Nc2nc(-c3nnn(-c4ccccc4C(F)(F)F)c3C)ns2)c1	none (no result: TCR activator, IL2 activator, uPA surface inh, p53 reactivator)
COc1ccc(Br)cc1C(C[N+](=O)[O-])c1c(N)n(C)c(=O)n(C)c1=O (centres undefined)	uPA surface inh 3.5µM
COc1ccc(Nc2nc(N)c3ccccc3n2)c(OC)c1	BRCA1 expr act 3.5µM, p53 reactivator inconclusive
CCCCS/C(N)=N/N=C/c1ccccc1O	BRCA1 expr act 7.9µM
CC1(C)CC(=O)C2=C(C1)NC(Nc1nc3ccccc3o1)=NC2c1ccccc1 (centres undefined)	none (no result: TCR activator, IL2 activator, uPA surface inh, p53 reactivator)
Cc1cccc(C)c1N=C1NN=C(c2ccccc2F)CS1	none
COc1ccccc1N1CCN(/N=C\c2ccccc2)CC1	BRCA1 expr act inconclusive (no result: p53 reactivator)
